Among the data in PubChem BioAssay AID651903 (Broad Institute, 2012) are activity score (inhibition) values, retold here.

Out of some 22,000 compounds screened, about 1,100 (5%) were called active. Rule as the data show it: active = activity score above about 55%; inconclusive = no clear call, values can overlap the other calls; inactive = below that. What follows is part of a selection rich in actives, with near analogues and random picks from the rest.

This test is described as follows: T. cruzi growth inside host cells – cell-based, plate reader, single point, set 2, primary screen (AID 651903).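 Also: parasites and compound incubated about four days before reading; 0% = median of neutral control wells.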 The following applies: intracellular Trypanosoma cruzi in host cells, at 5.01 µM, hits give high values.
As to `C[C@@H]1CN([C@H](C)CO)C(=O)c2cccc(NC(=O)c3nc4ccccc4s3)c2O[C@H]1CN(C)Cc1ccccc1`, the activity score (inhibition) is 32.1% (inactive).

As to `C[C@@H]1CN([C@@H](C)CO)C(=O)c2cccc(NC(=O)Nc3ccc(C(F)(F)F)cc3)c2O[C@@H]1CN(C)S(=O)(=O)c1ccc(F)cc1`, the activity score (inhibition) is 71.6% (active). As to `CNC[C@@H]1Oc2c(NC(=O)Nc3ccc(OC)cc3)cccc2C(=O)N([C@@H](C)CO)C[C@@H]1C`, the activity score (inhibition) is -23.4% (inactive).

`C[C@H](CO)N1C[C@H](C)[C@H](CN(C)C(=O)Nc2ccc3c(c2)OCO3)Oc2ccc(NC(=O)Nc3ccccc3)cc2CC1=O`: the activity score (inhibition) was -2.34% (inactive). The value for `Cc1cc(C(=O)Nc2cccc3c2O[C@@H](CN(C)S(=O)(=O)c2ccc(F)cc2)[C@@H](C)CN([C@H](C)CO)C3=O)n(C)n1` was 32.3% (inactive); that for `COc1ccc(CN(C)C[C@H]2Oc3c(NC(=O)NC4CCCCC4)cccc3C(=O)N([C@@H](C)CO)C[C@@H]2C)cc1` was -5.36% (inactive).

Consider `C[C@@H]1CN([C@H](C)CO)C(=O)c2cc(NC(=O)CCCCCC(=O)Nc3ccccc3N)ccc2O[C@@H]1CN(C)S(=O)(=O)c1ccc(Cl)cc1`, for which the activity score (inhibition) was 15.5% (inactive). For `Cc1noc(C)c1NC(=O)N(C)C[C@@H]1Oc2ccc(NC(=O)Nc3ccc(C(F)(F)F)cc3)cc2C(=O)N([C@H](C)CO)C[C@@H]1C`, the activity score (inhibition) is 0.983% (inactive).

`C[C@@H]1CCCCO[C@@H](CN(C)S(=O)(=O)c2cccs2)[C@@H](C)CN([C@H](C)CO)C(=O)c2cc(NC(=O)Nc3ccc(F)cc3)ccc2O1`: the activity score (inhibition) was 21.5% (inactive). `C[C@@H]1CN([C@H](C)CO)C(=O)c2cc(NC(=O)c3ccncc3)ccc2O[C@H]1CN(C)C(=O)Nc1ccc(C(F)(F)F)cc1`: the activity score (inhibition) was 1.32% (inactive).

Regarding `Cc1ccc(S(=O)(=O)N(C)C[C@@H]2Oc3ccc(NC(=O)Cc4ccccc4)cc3CC(=O)N([C@H](C)CO)C[C@H]2C)cc1`, the activity score (inhibition) was 4.53% (inactive). The value for `C[C@@H]1CN([C@@H](C)CO)C(=O)Cc2cc(NC(=O)C3CC3)ccc2O[C@@H]1CN(C)S(C)(=O)=O` was -20.7% (inactive).

Consider `COc1ccc(S(=O)(=O)Nc2ccc3c(c2)CC(=O)N([C@H](C)CO)C[C@@H](C)[C@@H](CN(C)S(=O)(=O)c2ccc(F)cc2)O3)cc1`, for which the activity score (inhibition) was 60.4% (active). Turning to `C[C@H]1CN([C@@H](C)CO)C(=O)Cc2cc(N(C)C)ccc2O[C@@H]1CN(C)Cc1ccc(-c2ccccc2)cc1`, the activity score (inhibition) is 68.2% (active). The value for `C[C@H](CO)N1C[C@H](C)[C@@H](CN(C)S(=O)(=O)c2ccccc2)Oc2c(NS(=O)(=O)c3cn(C)cn3)cccc2C1=O` was -8.44% (inactive).

For `C[C@H](CO)N1C[C@H](C)[C@@H](CN(C)Cc2ccc(C(F)(F)F)cc2)Oc2c(NC(=O)NC3CCCCC3)cccc2C1=O`, the activity score (inhibition) is 78.1% (active). As for `C[C@H](CO)N1C[C@H](C)[C@H](CN(C)C(=O)Nc2ccc3c(c2)OCO3)Oc2ccc(NS(=O)(=O)c3ccc(Cl)cc3)cc2CC1=O`, the figure is -5.11% (inactive); as for `COc1ccc(CN(C)C[C@@H]2Oc3ccc(NC(=O)Nc4ccc(OC)cc4)cc3CC(=O)N([C@H](C)CO)C[C@H]2C)cc1`, 12% (inactive); as for `C[C@@H]1CN([C@@H](C)CO)C(=O)CCCn2cc(nn2)CO[C@@H]1CN(C)C(=O)c1ccncc1`, -21.4% (inactive). The value for `COc1ccc(S(=O)(=O)N(C)C[C@@H]2Oc3ccc(NS(=O)(=O)c4cn(C)cn4)cc3C(=O)N([C@@H](C)CO)C[C@@H]2C)cc1` was -13% (inactive); that for `C[C@@H]1CN([C@@H](C)CO)C(=O)c2cccc(NC(=O)c3ccc(-c4nccs4)cc3)c2O[C@@H]1CN(C)S(=O)(=O)c1ccccc1` was 24.8% (inactive); that for `O=C(NO)c1cccc(C(=O)N/N=C/c2cccnc2Cl)c1` was 1.22% (inactive). As for `COc1cc(/C=N\NC(=O)CCCCCCC(=O)NO)c(Br)cc1O`, the figure is 22.6% (inactive); as for `C[C@H]1CN([C@@H](C)CO)C(=O)c2cc(NC(=O)Nc3ccc4c(c3)OCO4)ccc2O[C@@H]1CN(C)Cc1ccc(Oc2ccccc2)cc1`, 70.1% (active); as for `C[C@H](CO)N1C[C@H](C)[C@H](CN(C)Cc2ccc(C(=O)Nc3ccccc3N)cc2)Oc2ccc(NC(=O)Nc3ccccc3)cc2CC1=O`, 48.5% (inactive). For the compound `Cc1noc(C)c1S(=O)(=O)Nc1ccc2c(c1)C(=O)N([C@@H](C)CO)C[C@H](C)[C@H](CN(C)Cc1ccc(C(=O)Nc3ccccc3N)cc1)O2`, the activity score (inhibition) was 74% (active). As for `COc1ccc(NC(=O)Nc2cccc3c2O[C@H](CN(C)Cc2ccncc2)[C@@H](C)CN([C@@H](C)CO)C3=O)cc1`, the figure is 2.96% (inactive). The value for `COc1ccc(S(=O)(=O)N(C)C[C@@H]2Oc3ccc(NC(=O)C4CC4)cc3CC(=O)N([C@@H](C)CO)C[C@@H]2C)cc1` was -7.17% (inactive). Consider `C[C@@H]1CN([C@@H](C)CO)C(=O)c2cccc(NC(=O)CCCCCC(=O)Nc3ccccc3N)c2O[C@H]1CN(C)C(=O)Nc1cccc2ccccc12`, for which the activity score (inhibition) is 0.294% (inactive). The value for `C[C@@H]1CN([C@@H](C)CO)C(=O)c2cccc(NC(=O)Nc3ccc4c(c3)OCO4)c2O[C@@H]1CN(C)C(=O)Nc1ccc(F)cc1` was -15.6% (inactive).

Take `C[C@H](CO)N1C[C@H](C)[C@H](CN(C)Cc2ccc(C(=O)Nc3ccccc3N)cc2)Oc2ccc(NS(C)(=O)=O)cc2C1=O`: the activity score (inhibition) is 16% (inactive). As for `COc1ccc(NC(=O)N(C)C[C@@H]2Oc3ccc(NC(=O)CCC(F)(F)F)cc3C(=O)N([C@@H](C)CO)C[C@H]2C)cc1`, the figure is -13.2% (inactive). The value for `C[C@@H]1CN([C@@H](C)CO)C(=O)c2cc(NC(=O)c3ccncc3)ccc2O[C@H]1CN(C)Cc1ccc(C(=O)O)cc1` was -2.84% (inactive); that for `Cc1ccc(S(=O)(=O)N(C)C[C@H]2Oc3ccc(NS(C)(=O)=O)cc3CC(=O)N([C@@H](C)CO)C[C@H]2C)cc1` was 5.47% (inactive); that for `C[C@@H]1CN([C@H](C)CO)C(=O)Cc2cc(NC(=O)Nc3ccc4c(c3)OCO4)ccc2O[C@H]1CN(C)Cc1ccc(C(=O)O)cc1` was -10.7% (inactive).
